# According to PubChem BioAssay (NCATS):
# Records with an inconclusive call do not appear. Activity calls are given as the source filed them. Unless noted, calls follow the shape of the full dose curve.
# Columns and labels:
# [1] = qHTS drug screen for cell cycle checkpoint inhibitors in PARPi-resistant BRCA-mutant ovarian cancer cell lines. (AID 1963452); details: PEO1/OlaR viability, CellTiter-Glo luminescence, 96 h, stronger effect = lower value
# How it was run: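 PEO1, PEO4 and PEO1/OlaR ovarian cancer cells, 600 per well, exposed 96 h at 37C to a dilution series. Viability read by CellTiter-Glo luminescence, normalized to DMSO and empty wells; activity summarized as Z-AUC.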
# [2] = molecular target: Cytochrome P450 2D6 (Homo sapiens) (UniProt P10635); test: qHTS for inhibitors of CYP2D6 against the NCATS DSHEA and TCM libraries (AID 1919972; active = well fitted curve in the direction sought with a large enough effect; an effect the other way counts as inactive or inconclusive; also: potency is read from the fitted curve at half-maximal effect); details: CYP2D6 enzymatic inhibition, luminescence qHTS
# How it was run: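 Luminescent P450-Glo read-out of CYP2D6 turnover of a luciferin substrate after NADPH-driven reaction of 30-45 min at room temperature. Compounds were first preincubated 15 min with enzyme at titrated concentrations; quinidine was the intraplate control.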
# [3] = molecular target: Cytochrome P450 2C9 (Homo sapiens) (UniProt P11712); test: qHTS for inhibitors of CYP2C9 against the NCATS DSHEA and TCM libraries (AID 1919973; active = well fitted curve in the direction sought with a large enough effect; an effect the other way counts as inactive or inconclusive; also: potency is read from the fitted curve at half-maximal effect); details: recombinant CYP2C9 enzyme activity, luminescence
# How it was run: (§1)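 Read-out is luminescence after P450-Glo detection (30 min, RT). Before that: 15 min compound–enzyme preincubation, then 30-45 min reaction with 1x NADPH regeneration solution, substrate concentration isoform-specific.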
# [4] = molecular target: Cytochrome P450 2C19 (Homo sapiens) (UniProt P33261); test: qHTS for inhibitors of CYP2C19 against the NCATS DSHEA and TCM libraries (AID 1919974; active = well fitted curve in the direction sought with a large enough effect; an effect the other way counts as inactive or inconclusive;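 also: luminescence from luciferin released by CYP2C19 oxidation of a pro-luciferin substrate; potency is read from the fitted curve at half-maximal effect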); details: CYP2C19 enzyme inhibition, luminescence qHTS
# How it was run: as §1
# [5] = KB-3-1 P-gp reporter qHTS against the NCATS DSHEA and TCM libraries (AID 1919975; active = well fitted curve in the direction sought with a large enough effect; an effect the other way counts as inactive or inconclusive; also: 0% is about no effect); details: KB-3-1 parental cells, CellTiter-Glo luminescence viability, 72 h; series mostly up to 26.1 µM
# How it was run: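 Parental KB-3-1 human cervical adenocarcinoma cells (500 cells/well, DMEM + 10% FBS) were treated with substances for ~72 h at 37C; viability was read by CellTiter-Glo luminescence.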
# [6] = molecular target: Cytochrome P450 1A2 (Homo sapiens) (UniProt P05177); test: qHTS for inhibitors of CYPIA2 against the NCATS DSHEA and TCM libraries (AID 1919976; active = well fitted curve in the direction sought with a large enough effect; an effect the other way counts as inactive or inconclusive; also: potency is read from the fitted curve at half-maximal effect); details: recombinant CYP1A2 enzyme activity, luminescence
# How it was run: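 CYP1A2 + luciferin substrate, 100 mM KPO4-type buffer; cmpd 15 min RT; 1x NADPH regen, 30-45 min RT dark; detection reagent 30 min RT; luminescence. Minus-enzyme wells as background; furafylline intraplate control.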
# [7] = Dual reporter qHTS for agonist of Pregnane X Receptor (hPXR) against the NCATS DSHEA and TCM libraries: Fluorescence readout (AID 1920058; active = well fitted curve in the direction sought with a large enough effect; an effect the other way counts as inactive or inconclusive; also: 0% is about no effect); details: PXR dual reporter cells; series mostly up to 40 µM
# How it was run: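 HepG2 hPXR-Luc, 2000 cells/well, 5 h attach; cpds ~24 h, 37 °C/5% CO2; CellTiter-Fluor 1 h; fluor. Ex/Em 405/540 nm = viability.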
# [8] = molecular target: Nuclear receptor subfamily 1 group I member 2 (Homo sapiens) (UniProt O75469); test: Dual reporter qHTS for agonist of Pregnane X Receptor (hPXR) against the NCATS DSHEA and TCM libraries: Luminescence readout (AID 1920059; active = well fitted curve in the direction sought with a large enough effect; an effect the other way counts as inactive or inconclusive; also: 0% is about no effect); details: hPXR dual reporter cells, luciferase luminescence agonist; series mostly up to 40 µM
# Text: (§2) Assay Development and Screening Technology Laboratory (ADST)
# (§3) National Center for Advancing Translational Sciences (NCATS), Rockville, MD
# (§4) National Institute of Health (NIH), Bethesda, Maryland
# (§5) Dietary Supplements and Natural Products have minor oversight of their safety and efficacy. We assembled a collection of Dietary Supplements and Natural Products (DSNP) as well as Traditional Chinese Medicinal (TCM) Plant extracts, which were screened against an in vitro panel of assays, including a liver cytochrome p450 enzyme panel, CAR/PXR signaling pathways, and P-gp transporter assays, to assess their activity. This pipeline facilitated the interrogation of Natural Product-Drug Interaction (NaPDI) through prominent metabolizing pathways. In addition, we compared the activity profiles of the DSNP/TCM substances with those of an approved drug collection. […] Overall, we highlight four significant bioactivity profiles (measured by p-values) as examples of this prediction. […] To profile potential P-gp activity, a differential cell viability was measured against two cell lines: a parental KB-3-1 human cervical adenocarcinoma cell line and the drug-resistant subline KB-8-5-11 that overexpresses P-gp. […]
# (§6) 8; Read; Fluorescence; ViewLux plate reader. […]
# (§7) 11; Read; Luminescence; ViewLux plate reader. […]
# [9] = molecular target: Nuclear receptor subfamily 1 group I member 2 (Homo sapiens) (UniProt O75469); test: Dual reporter qHTS for antagonist of Pregnane X Receptor (hPXR) against the NCATS DSHEA and TCM libraries: Luminescence Readout (AID 1920060; active = well fitted curve in the direction sought with a large enough effect; an effect the other way counts as inactive or inconclusive; also: 0% is about no effect); details: hPXR dual reporter cells, luciferase luminescence, antagonist mode; series mostly up to 40 µM
# Text: as §2, §3, §4, §5, §6, §7
# [10] = Dual reporter qHTS for antagonist of Pregnane X Receptor (hPXR) against the NCATS DSHEA and TCM libraries: Fluorescence Readout (AID 1920061; active = well fitted curve in the direction sought with a large enough effect; an effect the other way counts as inactive or inconclusive; also: 0% is about no effect); details: PXR dual reporter cells, antagonist mode; series mostly up to 40 µM
# How it was run: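 Rifampicin-stimulated (2 uM final) hPXR-luciferase HepG2 cells were treated for 24 h with DSNP/TCM substances. Viability came from CellTiter-Fluor fluorescence, reporter activity from ONE-Glo luminescence.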
# [11] = measured here: PEO1 parental Z-AUC
# Nuclear receptor subfamily 1 group I member 2 (Homo sapiens), sequence (O75469 whole entry, looked up): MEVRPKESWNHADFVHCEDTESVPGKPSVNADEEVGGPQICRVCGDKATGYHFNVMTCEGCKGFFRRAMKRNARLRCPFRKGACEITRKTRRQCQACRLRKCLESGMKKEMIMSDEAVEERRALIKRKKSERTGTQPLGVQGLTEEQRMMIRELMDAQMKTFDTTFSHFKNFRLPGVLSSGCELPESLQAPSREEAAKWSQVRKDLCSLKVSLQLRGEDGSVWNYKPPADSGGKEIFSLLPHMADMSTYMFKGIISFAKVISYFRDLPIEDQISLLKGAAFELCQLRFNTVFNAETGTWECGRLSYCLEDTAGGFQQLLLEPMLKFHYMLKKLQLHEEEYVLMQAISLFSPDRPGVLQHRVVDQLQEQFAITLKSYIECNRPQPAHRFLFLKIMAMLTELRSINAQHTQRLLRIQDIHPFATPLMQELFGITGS
# Cytochrome P450 2C9 (Homo sapiens), sequence (P11712 whole entry, looked up, canonical isoform): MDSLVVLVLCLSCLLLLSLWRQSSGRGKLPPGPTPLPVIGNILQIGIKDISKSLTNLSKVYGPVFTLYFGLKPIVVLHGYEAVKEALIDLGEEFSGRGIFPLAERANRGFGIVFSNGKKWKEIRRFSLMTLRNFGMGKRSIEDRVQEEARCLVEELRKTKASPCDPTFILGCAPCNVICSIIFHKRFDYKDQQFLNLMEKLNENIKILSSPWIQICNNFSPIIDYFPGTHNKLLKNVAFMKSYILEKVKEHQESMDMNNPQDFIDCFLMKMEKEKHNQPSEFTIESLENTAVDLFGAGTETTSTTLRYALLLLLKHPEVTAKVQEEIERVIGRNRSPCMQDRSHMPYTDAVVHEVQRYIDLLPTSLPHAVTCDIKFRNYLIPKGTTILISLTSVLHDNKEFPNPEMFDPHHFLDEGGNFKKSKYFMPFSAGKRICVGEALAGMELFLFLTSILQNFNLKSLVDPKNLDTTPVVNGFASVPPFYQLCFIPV
# Cytochrome P450 1A2 (Homo sapiens), sequence (P05177 whole entry, looked up): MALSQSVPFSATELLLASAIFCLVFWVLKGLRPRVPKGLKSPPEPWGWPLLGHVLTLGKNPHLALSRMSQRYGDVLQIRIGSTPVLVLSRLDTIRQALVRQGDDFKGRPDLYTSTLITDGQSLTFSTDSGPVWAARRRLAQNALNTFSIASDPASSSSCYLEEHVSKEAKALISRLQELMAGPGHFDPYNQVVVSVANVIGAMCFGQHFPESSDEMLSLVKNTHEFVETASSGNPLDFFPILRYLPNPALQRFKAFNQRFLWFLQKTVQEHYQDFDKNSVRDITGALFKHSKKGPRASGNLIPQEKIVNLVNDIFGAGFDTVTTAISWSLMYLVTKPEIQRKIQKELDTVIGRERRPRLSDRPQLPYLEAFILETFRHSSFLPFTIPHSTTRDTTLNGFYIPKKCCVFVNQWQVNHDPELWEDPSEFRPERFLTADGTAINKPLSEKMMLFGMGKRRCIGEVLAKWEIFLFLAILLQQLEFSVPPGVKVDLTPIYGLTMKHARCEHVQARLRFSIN
# Cytochrome P450 2D6 (Homo sapiens), sequence (P10635 whole entry, looked up): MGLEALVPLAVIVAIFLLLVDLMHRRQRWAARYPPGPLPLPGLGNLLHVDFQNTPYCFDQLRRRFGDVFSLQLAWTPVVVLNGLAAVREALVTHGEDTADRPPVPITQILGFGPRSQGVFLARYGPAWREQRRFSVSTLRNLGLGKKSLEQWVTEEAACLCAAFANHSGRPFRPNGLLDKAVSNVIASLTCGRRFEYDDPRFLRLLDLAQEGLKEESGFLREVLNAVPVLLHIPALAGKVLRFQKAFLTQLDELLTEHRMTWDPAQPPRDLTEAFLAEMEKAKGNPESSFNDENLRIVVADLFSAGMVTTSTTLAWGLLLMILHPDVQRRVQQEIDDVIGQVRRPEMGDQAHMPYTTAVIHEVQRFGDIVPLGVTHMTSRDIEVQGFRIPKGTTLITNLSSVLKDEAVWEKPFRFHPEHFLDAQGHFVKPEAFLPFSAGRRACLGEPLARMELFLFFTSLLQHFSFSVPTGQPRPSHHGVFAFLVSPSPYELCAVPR
# Cytochrome P450 2C19 (Homo sapiens), sequence (P33261 whole entry, looked up): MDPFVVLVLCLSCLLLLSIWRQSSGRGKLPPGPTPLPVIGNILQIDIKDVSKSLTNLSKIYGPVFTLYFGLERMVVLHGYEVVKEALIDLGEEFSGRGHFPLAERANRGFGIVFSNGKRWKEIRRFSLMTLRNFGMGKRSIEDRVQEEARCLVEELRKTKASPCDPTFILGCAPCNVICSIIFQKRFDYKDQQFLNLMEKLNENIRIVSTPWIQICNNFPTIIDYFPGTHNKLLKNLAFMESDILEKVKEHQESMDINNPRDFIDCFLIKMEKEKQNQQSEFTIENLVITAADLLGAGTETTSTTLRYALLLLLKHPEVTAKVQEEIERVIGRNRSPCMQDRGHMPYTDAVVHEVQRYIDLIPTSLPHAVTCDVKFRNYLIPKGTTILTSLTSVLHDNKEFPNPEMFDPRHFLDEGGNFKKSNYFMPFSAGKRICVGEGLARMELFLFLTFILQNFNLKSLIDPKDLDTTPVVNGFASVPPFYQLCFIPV
smiles,measurement,setting,value
CCOC(=O)c1c(C)n(C)c2ccc(O)cc12,Z-AUC,[1],1.13 (inactive)
same,Z-AUC,[1]; [11],0.765
same,Z-AUC,[1]; measured here: PEO4 Z-AUC,0.891
O=C(NCCO[N+](=O)[O-])c1cccnc1,Z-AUC,[1],-0.64 (inactive)
same,Z-AUC,[1]; [11],-0.487
same,Z-AUC,[1]; measured here: PEO4 Z-AUC,-0.272
COC(=O)C1=C(C)NC(C)=C(C(=O)OCCCN2CCC(c3ccccc3)(c3ccccc3)CC2)C1c1cccc([N+](=O)[O-])c1 (stereo not given),Z-AUC,[1],0.516 (inactive)
same,Z-AUC,[1]; [11],0.68
same,Z-AUC,[1]; measured here: PEO4 Z-AUC,0.403
COc1cc2c(cc1OC)C1CC(=O)C(CC(C)C)CN1CC2 (stereo not given),Z-AUC,[1],0.0378 (inactive)
same,Z-AUC,[1]; [11],0.296
same,Z-AUC,[1]; measured here: PEO4 Z-AUC,0.889
Nc1cc(C(Cl)=C(Cl)Cl)c(S(N)(=O)=O)cc1S(N)(=O)=O,Z-AUC,[1],1.44 (inactive)
same,Z-AUC,[1]; [11],1.19
same,Z-AUC,[1]; measured here: PEO4 Z-AUC,1.34
Cc1ccc(S(=O)(=O)NC(=O)NN2CC3CCCC3C2)cc1 (stereo not given),Z-AUC,[1],1.31 (inactive)
same,Z-AUC,[1]; [11],0.956
same,Z-AUC,[1]; measured here: PEO4 Z-AUC,1.09
CC(C)[C@H](N)C(=O)OCCOCn1cnc2c(=O)[nH]c(N)nc21,Z-AUC,[1],1.05 (inactive)
same,Z-AUC,[1]; [11],0.583
same,Z-AUC,[1]; measured here: PEO4 Z-AUC,0.722
CCCS(=O)c1ccc2nc(NC(=O)OC)[nH]c2c1 (stereo not given),Z-AUC,[1],-0.279 (inactive)
same,Z-AUC,[1]; [11],-0.314
same,Z-AUC,[1]; measured here: PEO4 Z-AUC,0.468
COCCCN1CCC(NC(=O)c2cc(Cl)c(N)c3c2OCC3)CC1,Z-AUC,[1],1.78 (inactive)
same,Z-AUC,[1]; [11],1.56
same,Z-AUC,[1]; measured here: PEO4 Z-AUC,1.58
CN(C)C(=O)COC(=O)Cc1ccc(OC(=O)c2ccc(N=C(N)N)cc2)cc1,Z-AUC,[1],-0.267 (inactive)
same,Z-AUC,[1]; [11],-0.623
same,Z-AUC,[1]; measured here: PEO4 Z-AUC,-0.684
Clc1ccc(C(Cn2ccnc2)OCc2c(Cl)cccc2Cl)c(Cl)c1 (stereo not given),Z-AUC,[1],0.975 (inactive)
same,Z-AUC,[1]; [11],0.252
same,Z-AUC,[1]; measured here: PEO4 Z-AUC,0.49
CC[C@]1(O)C[C@H]2CN(CCc3c([nH]c4ccccc34)[C@@](C(=O)OC)(c3cc4c(cc3OC)N(C=O)[C@H]3[C@@](O)(C(=O)OC)[C@H](OC(C)=O)[C@]5(CC)C=CCN6CC[C@]43[C@@H]65)C2)C1,Z-AUC,[1],-0.637 (inactive)
same,Z-AUC,[1]; [11],-1.14
same,Z-AUC,[1]; measured here: PEO4 Z-AUC,-1.16
C[Se]CCC(N)C(=O)O (stereo not given),Z-AUC,[1],0.282 (inactive)
same,Z-AUC,[1]; [11],1.03
same,Z-AUC,[1]; measured here: PEO4 Z-AUC,1.31
Nc1nc(N)c(N=O)c(OCC2CCCCC2)n1,Z-AUC,[1],-0.0306 (inactive)
same,Z-AUC,[1]; [11],0.757
same,Z-AUC,[1]; measured here: PEO4 Z-AUC,0.22
COc1ccc2cc([C@H](C)C(=O)O)ccc2c1,Z-AUC,[1],-0.4 (inactive)
same,Z-AUC,[1]; [11],-0.248
same,Z-AUC,[1]; measured here: PEO4 Z-AUC,-0.0585
O=Nc1c(-c2c(O)[nH]c3cc(Br)ccc23)[nH]c2ccccc12,Z-AUC,[1],-0.607 (inactive)
same,Z-AUC,[1]; [11],-0.18
same,Z-AUC,[1]; measured here: PEO4 Z-AUC,-0.803
Cc1cc(O)c2c(c1)C(=O)c1cc(O)cc(O)c1C2=O,Potency,[2],22.4 µM (active)
same,Potency,[3],8.91 µM (active)
same,Potency,[4],22.4 µM (active)
same,outcome,[5],inactive
same,Potency,[6],8.91 µM (active)
same,outcome,[7],inactive
same,outcome,[8],inactive
same,outcome,[9],inactive
same,outcome,[10],inactive
same,Z-AUC,[1],0.333 (inactive)
same,Z-AUC,[1]; [11],0.799
same,Z-AUC,[1]; measured here: PEO4 Z-AUC,0.55
